Measurements reported in ChEMBL document CHEMBL4513216, “Probing the Open Global Health Chemical Diversity Library for Multistage-Active Starting Points for Next-Generation Antimalarials” (ACS Infect Dis, 2020).
About 8,600 (12%) of roughly 69,000 compounds showed an effect of 50% or more. Shown is part of a subset that was picked to be rich in strong results.

Test system: Plasmodium berghei
Assay: Screen against P. berghei liver stage (PbLuc), transformed with Luciferase, at 10uM
Type: functional, HepG2
Conditions: tested at 10 uM

Which INHIBITION does the source give for COc1cc(N2CCC3(CCCN(C(=O)c4cccnc4)C3)C2)ncn1 (centres undefined) here?
Its INHIBITION is 19.8%.

For Cc1ccc(C2c3c(n[nH]c3C)N=C3COC(=O)C32)cc1C (centres undefined), which INHIBITION is on record?
The INHIBITION was 55.3%.

For O=C(NCc1cccc(F)c1F)c1cc(CN2CCCC(O)C2)on1 (centres undefined), which INHIBITION is on record?
Its INHIBITION is 34.1%.

How did the INHIBITION turn out when CN(Cc1ccccn1)C(=O)[C@H]1CO[C@H]2CCN(CC3CC3)C[C@H]2C1 was run?
The INHIBITION was 11.3%.

For O=C(CCCn1ccnc1)N1CCC2(CC1)[C@H](O)C[C@@H]2OCCO, which INHIBITION is on record?
Its INHIBITION is 18%.

For COc1ccc(CN2Cc3nnn(C)c3C(COCCN(C)C)C2)cc1 (centres undefined), which INHIBITION is on record?
The INHIBITION was 16.4%.

O=S(=O)(C1CC1)N1CCOC2(CCCN(c3cccc(F)c3)C2)C1 (centres undefined) was tested. Which INHIBITION did it give?
The INHIBITION was -57.1%.

How did the INHIBITION turn out when O=C(Nc1ccc(CCN2CCOCC2)cc1)C1CC1 was run?
Its INHIBITION is 6.35%.

How did the INHIBITION turn out when O=C(O)CCc1cc2n(n1)CCN(Cc1ccc3[nH]ccc3c1)C2 was run?
The INHIBITION was -15.7%.

For CC(Oc1ccc2c(c1)OCO2)C(=O)N1CCC(N2CCCC2)CC1 (centres undefined), which INHIBITION is on record?
The INHIBITION was -5.22%.

Which INHIBITION does the source give for CCS(=O)(=O)N1C[C@@H](OCc2cccnc2)[C@H]2OCCC[C@H]21 here?
Its INHIBITION is 44.9%.

CCOc1ccc(NC(=O)N(CCN(C)C)C(C)c2ccncc2)cc1 (centres undefined) was tested. Which INHIBITION did it give?
Its INHIBITION is 14.3%.

How did the INHIBITION turn out when Cc1noc(CCCNC(=O)N2CCc3ccccc3C2CO)n1 (centres undefined) was run?
Its INHIBITION is 14.4%.

Which INHIBITION does the source give for O=C(NCCN1CCCC1)c1cc2c(s1)CCN2c1ncccn1 here?
Its INHIBITION is 61.1%.

For COCCC(=O)N1CCC2(COCc3cnc(-c4cccnc4)nc32)C1 (centres undefined), which INHIBITION is on record?
The INHIBITION was 33.1%.

How did the INHIBITION turn out when CC(=O)N1CCCN(C(=O)NC(C)c2csc3ccccc23)CC1 (centres undefined) was run?
Its INHIBITION is 21.8%.

O=C(CCOCC(F)(F)F)N1CCCC(n2ccnc2)C1 (centres undefined) was tested. Which INHIBITION did it give?
The INHIBITION was -63.3%.

Clc1ccccc1-c1cc(CNc2ncnc3c2CCNCC3)no1 was tested. Which INHIBITION did it give?
The INHIBITION was 88.2%.

How did the INHIBITION turn out when CCCc1nc(C(C)(C)NC(=O)C2CC(=O)N(CCOC)C2)no1 (centres undefined) was run?
The INHIBITION was -3.2%.

Cc1nc2cc(NC(=O)Cn3ncc(N4CCCC4)cc3=O)ccc2s1 was tested. Which INHIBITION did it give?
Its INHIBITION is 41.2%.

For Cc1ccc(CN2CC[C@H]3C[C@H](C(=O)N(C)C)O[C@H]3C2)cc1, which INHIBITION is on record?
Its INHIBITION is 25.5%.

Which INHIBITION does the source give for CC(C)OCCC(=O)NCC(O)c1c(Cl)cccc1Cl (centres undefined) here?
Its INHIBITION is 17.8%.

COCCOCC(=O)Nc1ccnn1-c1ccc(Cl)cc1 was tested. Which INHIBITION did it give?
Its INHIBITION is 54.6%.

How did the INHIBITION turn out when c1ccc(C[C@H]2CN(C3CCOCC3)CC[C@H]2OCC2CC2)cc1 was run?
Its INHIBITION is -54.1%.

How did the INHIBITION turn out when CNC(=O)[C@@]12CCC3(CCN(C(=O)COC)CC3)[C@@H]1CN(S(C)(=O)=O)C2 was run?
Its INHIBITION is -16.2%.

Which INHIBITION does the source give for Cc1csc(CN2CCC[C@]3(C[C@@H](OCC4CC4)CO3)C2)n1 here?
Its INHIBITION is 35.6%.

For CC1CCCN(c2ncc(-c3ccccc3F)c(-c3nccn3C)n2)C1 (centres undefined), which INHIBITION is on record?
Its INHIBITION is 75.45%.

How did the INHIBITION turn out when CCN1CCN(c2nc3cn(-c4cnn(CC)c4)c(=O)c-3c[nH]2)CC1 was run?
The INHIBITION was 36.6%.

For Cc1nn(C)c2cn(C(C)C(=O)NCc3ccc(F)cc3)nc12 (centres undefined), which INHIBITION is on record?
Its INHIBITION is 19.3%.

Which INHIBITION does the source give for CC(C)N(C)C(=O)C1CCC2(CCNCC2)O1 (centres undefined) here?
Its INHIBITION is 27.7%.

How did the INHIBITION turn out when Cc1noc(C)c1CCC(=O)N1CCOCC1CC(=O)N1CCCC1 (centres undefined) was run?
The INHIBITION was -14.1%.

Which INHIBITION does the source give for CCOCC1c2c(cnn2C)CCN1C(=O)c1cc(C)on1 (centres undefined) here?
Its INHIBITION is 37.6%.

With Cc1occc(=O)c1OCc1noc(C(=O)NC(C)C)n1 as the molecule, how does the INHIBITION read?
Its INHIBITION is 42.8%.

With Cc1noc(C(C)N2CCN(Cc3ccco3)CC2)n1 (centres undefined) as the molecule, how does the INHIBITION read?
Its INHIBITION is 34.7%.

COc1ccc(OC)c(C2CC(=O)Nc3nc(N4CCOCC4)sc32)c1 (centres undefined) was tested. Which INHIBITION did it give?
The INHIBITION was 7.66%.

How did the INHIBITION turn out when COc1ncccc1NC(=O)N(Cc1ccc(C)o1)C1CC1 was run?
The INHIBITION was 58.2%.

Cc1[nH]ccc1C(=O)N[C@H]1CN(CCO)C[C@@H]1C1CC1 was tested. Which INHIBITION did it give?
Its INHIBITION is 9.89%.

CCN(C(=O)Nc1cccnc1OC)C1CC1 was tested. Which INHIBITION did it give?
Its INHIBITION is 53.5%.

For CC1=N[C@@]2(CC[C@@H]3CN(Cc4ccccc4)C[C@@H]32)C(=O)N1CC1CC1, which INHIBITION is on record?
Its INHIBITION is -13.4%.

How did the INHIBITION turn out when COc1ccc(CC(=O)N2CCCC(n3cc(C)cn3)C2)c(OC)c1 (centres undefined) was run?
The INHIBITION was 7.08%.

With O=C(NCc1ccc2c(c1)OCO2)c1ccccc1C1CCNC1 (centres undefined) as the molecule, how does the INHIBITION read?
The INHIBITION was 31%.

CC(=O)c1ccc(N2CCCC(CO)(Cc3ccccc3F)C2)nc1 (centres undefined) was tested. Which INHIBITION did it give?
The INHIBITION was 50.3%.

Which INHIBITION does the source give for CNC(=O)c1sc2ccccc2c1C1CCN(c2cc(C)nc(C)n2)C1 (centres undefined) here?
Its INHIBITION is 74.9%.

With CCc1nccn1CC(=O)N1C[C@@H]2CC[C@H]1CN(C(=O)N(C)C)C2 as the molecule, how does the INHIBITION read?
Its INHIBITION is -19.7%.

With CC(=O)NC[C@]1(O)CCN(C(=O)c2ccc(F)c(Cl)c2)C[C@H]1O as the molecule, how does the INHIBITION read?
The INHIBITION was 18.9%.

How did the INHIBITION turn out when c1cnc(NCC2Cn3nnc(-c4ccoc4)c3CO2)nc1 (centres undefined) was run?
The INHIBITION was 25.2%.

CC1NC(=O)COC12CCN(C(=O)Cc1ccsc1)CC2 (centres undefined) was tested. Which INHIBITION did it give?
The INHIBITION was -28.6%.

Which INHIBITION does the source give for CCn1cc(CN2CCCN(C(=O)c3cc(C)no3)CC2)cn1 here?
Its INHIBITION is 25.4%.

How did the INHIBITION turn out when Brc1ccc2[nH]c3c(c2c1)CCCC3c1nn[nH]n1 (centres undefined) was run?
Its INHIBITION is 0.0996%.

COc1nc2cc(C)ccc2cc1CN(C)Cc1cc(C)[nH]n1 was tested. Which INHIBITION did it give?
The INHIBITION was 36.1%.

With Cc1ccc(NC(C)(C)c2nnnn2-c2ccc(Cl)cc2)c(C)c1 as the molecule, how does the INHIBITION read?
The INHIBITION was 81.1%.

With O=C(CCc1ccncc1)N1CCCC(n2cccn2)C1 (centres undefined) as the molecule, how does the INHIBITION read?
The INHIBITION was 24.39%.

For Cc1cccc2c(CCNC(=O)NCCC[S+](C)[O-])c[nH]c12 (centres undefined), which INHIBITION is on record?
The INHIBITION was 51%.

For Cc1ccc2c(c1)c(CNC(=O)C1CCCN(CC(N)=O)C1)nn2C (centres undefined), which INHIBITION is on record?
Its INHIBITION is 10.5%.

With COCCC1(C(=O)O)CCCN(Cc2cc3c(cc2C)OCO3)C1 (centres undefined) as the molecule, how does the INHIBITION read?
The INHIBITION was 57.2%.

With O=C(c1ccc2ccc(N3CCN(CC4CC4)CC3)n2c1)N1CCCO1 as the molecule, how does the INHIBITION read?
The INHIBITION was 40.8%.

How did the INHIBITION turn out when CC(NC(=O)N1CCNC(=O)CC1)c1ccc(C(F)(F)F)cc1 (centres undefined) was run?
Its INHIBITION is 48.2%.

With CC(C)NC(=O)CN(C)C(=O)c1csc(Cc2ccccc2F)n1 as the molecule, how does the INHIBITION read?
The INHIBITION was 23.1%.

Which INHIBITION does the source give for CCCn1ncc(CN2C[C@@H]3CCCN3C[C@H]2CCSC)c1C here?
Its INHIBITION is 37.6%.

How did the INHIBITION turn out when O=C(NCC(=O)N1CCCCC1)c1ccoc1 was run?
The INHIBITION was 17.3%.

How did the INHIBITION turn out when CN1CCC2(CC1)CN(C(=O)c1cnccn1)Cc1ccccc12 was run?
The INHIBITION was 18.3%.

How did the INHIBITION turn out when O=C1CC[C@H]2CN(C3CCOCC3)CC[C@H]2N1CCC1=CCCCC1 was run?
The INHIBITION was 58.5%.

For CCOCCn1nc(C)cc1C(=O)N1CC[C@@](O)(COC)C(C)(C)C1, which INHIBITION is on record?
Its INHIBITION is 16.2%.

With CN1CCN([C@H]2CCN(C(=O)c3cc(Cl)cn3C)C[C@H]2CCCO)CC1 as the molecule, how does the INHIBITION read?
The INHIBITION was 64.3%.

How did the INHIBITION turn out when CCc1nccn1C1CCCN(C(=O)c2cnc3onc(C)c3c2)C1 (centres undefined) was run?
Its INHIBITION is 66.4%.

COc1cc(CN2CCC(NC(=O)c3cccn3C)C2)cc(OC)c1 (centres undefined) was tested. Which INHIBITION did it give?
Its INHIBITION is 44.9%.

How did the INHIBITION turn out when O=C(N[C@H]1CN[C@H]2CCCO[C@H]21)c1cscn1 was run?
Its INHIBITION is 1.81%.

For Cc1cc(NC(=O)CCN2CCCCC2Cn2cncn2)no1 (centres undefined), which INHIBITION is on record?
Its INHIBITION is 16.9%.

For COc1ccc(C)cc1C(=O)NC(CC(=O)O)c1cccs1 (centres undefined), which INHIBITION is on record?
The INHIBITION was 52.3%.

Which INHIBITION does the source give for CC(C)[C@H](NS(C)(=O)=O)C(=O)NCc1cc(-c2ccccc2)n[nH]1 here?
The INHIBITION was 33.7%.

Which INHIBITION does the source give for O=S(=O)(c1ccc(N2CCCCC2)c2nonc12)N1CCCCC1 here?
The INHIBITION was 30%.

CC(C)c1ncncc1C(=O)N1CCN(Cc2cccnc2)CC1 was tested. Which INHIBITION did it give?
The INHIBITION was 31.9%.

With COCCCN(Cc1cnc(C2CCCCC2)nc1)C1CCN(C)CC1 as the molecule, how does the INHIBITION read?
Its INHIBITION is 49.4%.

For Cc1cc(C(=O)NC2CCCOc3cc(Cl)ccc32)n(C)n1 (centres undefined), which INHIBITION is on record?
Its INHIBITION is 43.6%.
